# Experimental data from PubChem BioAssay (EPA / NIEHS).
# Results filed as inconclusive are left out. Activity calls are given as the source filed them. The calls were made as follows, unless noted: active = hit-call score of the fitted dose curve at least 0.9, where 1 is the maximum; inconclusive = response in the unintended direction; inactive = score below 0.9.
# Experiments:
# [1] = molecular target: Nucleoli Translocation, AR (gene 367) (UniProt P10275); test: UPITT_HCI_U2OS_AR_TIF2_Nucleoli_Antagonist: University of Pittsburgh U2OS Androgen Receptor-Transcriptional Intermediary Factor 2 (AR-TIF2) Antagonism High Content Imaging Assay for Nucleoli Translocation (AID 2283997)
# Nucleoli Translocation, AR (gene 367), sequence (P10275 whole entry, looked up): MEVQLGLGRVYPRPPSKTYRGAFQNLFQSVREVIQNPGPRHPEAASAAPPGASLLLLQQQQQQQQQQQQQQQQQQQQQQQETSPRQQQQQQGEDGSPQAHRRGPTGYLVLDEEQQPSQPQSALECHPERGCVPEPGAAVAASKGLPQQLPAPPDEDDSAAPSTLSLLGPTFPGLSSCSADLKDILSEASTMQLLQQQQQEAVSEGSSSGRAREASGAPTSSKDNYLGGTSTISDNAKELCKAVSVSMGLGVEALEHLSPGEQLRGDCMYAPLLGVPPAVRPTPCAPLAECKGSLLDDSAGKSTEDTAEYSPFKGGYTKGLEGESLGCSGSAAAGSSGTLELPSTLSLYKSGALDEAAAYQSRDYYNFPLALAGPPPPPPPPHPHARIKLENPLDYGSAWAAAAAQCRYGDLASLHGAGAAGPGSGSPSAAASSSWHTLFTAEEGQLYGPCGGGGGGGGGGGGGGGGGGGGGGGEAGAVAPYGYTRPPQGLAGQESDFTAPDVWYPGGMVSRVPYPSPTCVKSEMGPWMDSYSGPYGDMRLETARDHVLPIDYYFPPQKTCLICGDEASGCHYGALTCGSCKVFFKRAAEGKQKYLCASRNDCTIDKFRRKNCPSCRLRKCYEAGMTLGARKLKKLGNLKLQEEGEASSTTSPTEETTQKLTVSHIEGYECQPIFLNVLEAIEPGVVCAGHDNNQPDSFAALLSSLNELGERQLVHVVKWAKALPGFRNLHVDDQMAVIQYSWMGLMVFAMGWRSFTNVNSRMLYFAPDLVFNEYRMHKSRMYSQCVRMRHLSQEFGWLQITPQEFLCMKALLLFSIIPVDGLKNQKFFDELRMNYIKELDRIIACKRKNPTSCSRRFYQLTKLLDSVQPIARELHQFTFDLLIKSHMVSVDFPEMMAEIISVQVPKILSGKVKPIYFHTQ
# Procedure, shortened: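 U2OS cells expressing RFP-tagged human AR and GFP-tagged TIF2 were imaged by high-content fluorescence microscopy for red AR signal in the nucleolar region. Compounds were screened at 20 uM final (0.2% DMSO), with activity fitted relative to DHT as baseline.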
# [2] = molecular target: Nucleoli Translocation, AR (gene 367) (UniProt P10275); test: UPITT_HCI_U2OS_AR_TIF2_Nucleoli_Agonist: University of Pittsburgh U2OS Androgen Receptor-Transcriptional Intermediary Factor 2 (AR-TIF2) Agonism High Content Imaging Assay for Nucleoli Translocation (AID 2283998)
# Procedure, shortened: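 Red-tagged human androgen receptor co-expressed with GFP-tagged TIF2 serves as the binding reporter. Primary testing used 20 uM final (0.2% DMSO); follow-up dose response covered 0.195 to 50 uM final (0.5% DMSO).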
# [3] = molecular target: Ratio of Nucleoli Translocation and Cytoplasm, AR (gene 367) (UniProt P10275); test: UPITT_HCI_U2OS_AR_TIF2_Nucleoli_Cytoplasm_Ratio_Antagonist: University of Pittsburgh U2OS Androgen Receptor-Transcriptional Intermediary Factor 2 (AR-TIF2) Antagonism High Content Imaging Assay for Ratio of Nucleoli Translocation and Cytoplasm (AID 2283999);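 also: antagonists lower the DHT-driven ratio of nucleolar to cytoplasmic red signal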
# Ratio of Nucleoli Translocation and Cytoplasm, AR (gene 367), sequence (P10275 whole entry, looked up): as above
# Procedure, shortened: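 U2OS cells expressing RFP-tagged human AR and GFP-tagged TIF2; compounds tested at 20 uM final (0.2% DMSO) in primary screen, 0.195–50 uM (0.5% DMSO) for concentration response. Readout: nucleolar-to-cytoplasmic red fluorescence ratio by high-content imaging, fitted relative to DHT.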
# [4] = molecular target: Ratio of Nucleoli Translocation and Cytoplasm, AR (gene 367) (UniProt P10275); test: UPITT_HCI_U2OS_AR_TIF2_Nucleoli_Cytoplasm_Ratio_Agonist: University of Pittsburgh U2OS Androgen Receptor-Transcriptional Intermediary Factor 2 (AR-TIF2) Agonism High Content Imaging Assay for Ratio of Nucleoli Translocation and Cytoplasm (AID 2284000);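 also: hits raise the red nucleolar to cytoplasm ratio above vehicle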
# Procedure, shortened: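 U2OS cells expressing RFP-tagged human AR and GFP-tagged TIF2 were imaged by high-content fluorescence microscopy. The endpoint is the ratio of nucleolar to cytoplasmic red fluorescence, fitted for gain of signal relative to DMSO. Concentration-response spanned 0.195 to 50 uM final (0.5% DMSO).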
# [5] = CCTE_Shafer_MEA_acute_spike_number: CCTE's Neural Acute Assay for Total Number of Spikes, Shafer Lab (AID 2284008; active = hit-call score of the fitted dose curve at least 0.9, where 1 is the maximum; inactive = score below 0.9;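 as to AC50: curve fitted for decrease in spike count so AC50 reflects inhibitors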)
# Procedure, shortened: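 Cortical neurons from rat, matured to DIV 13 or 15 on microelectrode arrays, are recorded at 37 C before and during 40-min exposure to 0.03-40 uM compound. Wells need >/= 10 active electrodes.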
# [6] = CCTE_Shafer_MEA_acute_firing_rate_mean: CCTE's Neural Acute Assay for Mean Firing Rate, Shafer Lab (AID 2284009; active = hit-call score of the fitted dose curve at least 0.9, where 1 is the maximum; inactive = score below 0.9;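 also: analyzed for loss of signal so actives lower firing rate relative to DMSO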)
# Procedure, shortened: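 Read-out: well-mean spike rate (spikes/recording length/electrodes), % change from 40 min pre-dose baseline to 40 min with compound. Rat cortical cultures, DIV 13 or 15, 37 C; 0.03-40 uM; DMSO as negative control.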
# PGR (gene 5241) [7] = molecular target: PGR (gene 5241) (UniProt P06401); test: TOX21_PR_BLA_Followup_Agonist_ratio: Tox21 HEK293 Progesterone Receptor (PR) Agonism Beta-lactamase Follow-Up Assay, Ratio (AID 2283933)
# PGR (gene 5241), sequence (P06401 whole entry, looked up, the tested form may be a part): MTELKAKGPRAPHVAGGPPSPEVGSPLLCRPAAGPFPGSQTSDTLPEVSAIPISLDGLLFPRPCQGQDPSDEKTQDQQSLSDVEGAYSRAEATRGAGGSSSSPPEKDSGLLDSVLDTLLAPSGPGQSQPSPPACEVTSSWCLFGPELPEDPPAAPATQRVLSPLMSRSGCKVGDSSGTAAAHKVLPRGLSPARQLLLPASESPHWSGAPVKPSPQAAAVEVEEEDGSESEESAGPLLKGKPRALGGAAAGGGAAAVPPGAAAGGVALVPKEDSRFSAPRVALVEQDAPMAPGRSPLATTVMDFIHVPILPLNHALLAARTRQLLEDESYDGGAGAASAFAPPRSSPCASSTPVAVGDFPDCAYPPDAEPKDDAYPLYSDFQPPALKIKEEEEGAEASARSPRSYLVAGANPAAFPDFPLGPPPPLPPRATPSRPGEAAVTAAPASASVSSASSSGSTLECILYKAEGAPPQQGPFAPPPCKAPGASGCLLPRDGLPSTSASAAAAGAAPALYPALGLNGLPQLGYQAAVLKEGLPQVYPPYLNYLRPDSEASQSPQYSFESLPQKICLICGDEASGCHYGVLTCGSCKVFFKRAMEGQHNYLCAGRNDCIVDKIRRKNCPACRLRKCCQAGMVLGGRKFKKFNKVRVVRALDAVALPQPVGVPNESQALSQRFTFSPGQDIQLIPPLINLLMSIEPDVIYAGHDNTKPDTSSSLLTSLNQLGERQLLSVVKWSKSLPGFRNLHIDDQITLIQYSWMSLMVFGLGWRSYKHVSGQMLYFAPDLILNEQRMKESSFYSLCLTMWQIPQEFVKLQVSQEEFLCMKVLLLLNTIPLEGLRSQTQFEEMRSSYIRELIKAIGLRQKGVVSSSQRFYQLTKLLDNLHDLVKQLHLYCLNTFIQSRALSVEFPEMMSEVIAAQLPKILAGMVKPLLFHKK
# Procedure, shortened: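 PR-UAS-bla HEK293T cells (GAL4-UAS beta-lactamase reporter) in medium with 2% charcoal-stripped FBS received compounds after 6 hr at 37C, then incubated 16 hr. LiveBLAzer FRET substrate added, 2 hr room temperature; cleaved/uncleaved (ch2/ch1) ratio fitted upward versus DMSO.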
# PGR (gene 5241) [8] = molecular target: PGR (gene 5241) (UniProt P06401); test: TOX21_PR_BLA_Followup_Antagonist_ratio: Tox21 HEK293 Progesterone Receptor (PR) Antagonism Beta-lactamase Follow-Up Assay, Ratio (AID 2283934)
# Procedure, shortened: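 PR-UAS-bla HEK293T cells in medium with 2% charcoal-stripped FBS were treated with compounds plus 1 nM (final) promegestone (R5020) for 16 hr at 37C. LiveBLAzer B/G FRET substrate was then added for 2 h at room temperature; signal is cleaved/uncleaved substrate ratio versus DMSO.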
# [9] = TOX21_PR_BLA_Followup_Agonist_viability: Viability Assessment in the Tox21 HEK293 Progesterone Receptor (PR) Agonism Beta-lactamase Follow-Up Assay (AID 2283935);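 also: signal loss means lower viability so actives are cytotoxic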
# Procedure, shortened: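 PR-UAS-bla HEK293T cells in 2% charcoal-stripped FBS medium, compound added after 6 hr plating, 16 hr at 37C/5% CO2. After bla FRET read, CellTiter-Glo added; luminescence read after 30 min at room temperature; signal loss marks cytotoxicity.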
# [10] = TOX21_PR_BLA_Followup_Antagonist_viability: Viability Assessment in the Tox21 HEK293 Progesterone Receptor (PR) Antagonism Beta-lactamase Follow-Up Assay (AID 2283936);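 also: hits lower the luminescence signal meaning cytotoxicity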
# Procedure, shortened: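 PR-UAS-bla HEK293T cells (3,000/well, 2% charcoal-stripped FBS) given compound plus R5020 agonist, 16 h at 37C. CellTiter-Glo added after bla read, 30 min at room temperature; luminescence loss indicates cytotoxicity.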
# PGR (gene 5241) [11] = molecular target: PGR (gene 5241) (UniProt P06401); test: TOX21_PR_LUC_Followup_Agonist: Tox21 HEK293 Progesterone Receptor (PR) Agonism Luciferase Follow-Up Assay (AID 2283937; active = hit-call score of the fitted dose curve at least 0.9, where 1 is the maximum; inactive = score below 0.9)
# Procedure, shortened: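 HEK293-PR-A-luc cells, pre-cultured 5 days in medium with 10% charcoal-stripped FBS, were seeded at 3,000 cells/well, rested 5 h at 37C, then exposed to compounds 16 h at 37C; luciferase read by ONE-Glo luminescence after 30 min.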
# PGR (gene 5241) [12] = molecular target: PGR (gene 5241) (UniProt P06401); test: TOX21_PR_LUC_Followup_Antagonist: Tox21 HEK293 Progesterone Receptor (PR) Antagonism Luciferase Follow-Up Assay (AID 2283938);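 also: curve fitted upward as signal gain over DMSO baseline despite antagonist label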
# Procedure, shortened: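 A follow-up to the PR bla screen using HEK293-PR-A-luc cells, multiplexed with cell viability to flag cytotoxicity. Reporter luminescence after 16 h compound exposure was analysed relative to DMSO.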
# [13] = TOX21_PR_LUC_Followup_Antagonist_viability: Viability Assessment in the Tox21 HEK293 Progesterone Receptor (PR) Antagonism Luciferase Follow-Up Assay (AID 2283940)
# Procedure, shortened: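 HEK293-PR-A-luc cells, precultured 5 days in assay medium with 10% charcoal-stripped FBS, were seeded at 3,000 cells/well, treated with compounds in DMSO for 16 h at 37C, and viability was read as cellular ATP by CellTiter-Glo luminescence.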
# [14] = TOX21_PR_LUC_Followup_Agonist_viability: Viability Assessment in the Tox21 HEK293 Progesterone Receptor (PR) Agonism Luciferase Follow-Up Assay (AID 2283941);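 also: loss of signal means cytotoxicity so actives lower viability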
# Procedure, shortened: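 HEK293-PR-A-luc cells, pre-cultured 5 days in 10% charcoal-stripped FBS, were seeded at 3,000 cells/well, rested 5 h at 37C, then given compound in DMSO for 16 h at 37C. Cellular ATP was read by CellTiter-Glo luminescence; signal loss indicates cytotoxicity.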
# [15] = CCTE_Harrill_HTTr_Viability_MCF7: CCTE's 6-hour Cell Viability Assessment for the High-Throughput Transcriptomics (HTTr) Platform, in MCF-7 cells cultured in DMEM + 10% fetal bovine serum, Harrill Lab (AID 2284010; active = hit-call score of the fitted dose curve at least 0.9, where 1 is the maximum; inactive = score below 0.9)
# Procedure, shortened: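 Membrane integrity was scored by high-content imaging of propidium iodide dye exclusion after a 6 h exposure across an eight-point dilution series. Data were fitted bidirectionally relative to DMSO as negative control and baseline.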
# DIO1 (gene 1733) = test: CCTE_GLTED_hDIO1: CCTE's human Deiodinase 1 (DIO1) Inhibition Assay, Great Lakes Toxicology and Ecology Division (GLTED) Lab (AID 2283987);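 also: isolated human DIO1 enzyme in a cell-free setup rather than cells; enzyme activity read as free iodide liberated from substrate via Sandell-Kolthoff colorimetry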
# Procedure, shortened: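 Cell-free hDIO1 assay, triplicate plates. Absorbance of the Sandell-Kolthoff reaction reports enzyme-liberated iodide; iodinated chemicals or nitrite, iron and thiocyanate may interfere.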
# [16] = CEETOX_H295R_PROG_noMTC: CeeTox H295R High-throughput Steroidogenesis Assay for Progesterone (PROG), maximum tolerated concentration (MTC) filtered results only (AID 2283920; active = hit-call score of the fitted dose curve at least 0.9, where 1 is the maximum; inactive = score below 0.9); settings: actives raise or lower the signal
# Procedure, shortened: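 H295R human adrenal cells were prestimulated 48 h with 10 uM forskolin, then exposed 48 h to test chemical (0.1% DMSO final). Progesterone in medium was quantified by HPLC-MS/MS; bidirectional fitting versus DMSO, concentrations not MTC-filtered.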
# [17] = CEETOX_H295R_ESTRONE_noMTC: CeeTox H295R High-throughput Steroidogenesis Assay for Estrone, maximum tolerated concentration (MTC) filtered results only (AID 2283921; active = hit-call score of the fitted dose curve at least 0.9, where 1 is the maximum; inactive = score below 0.9); settings: actives raise or lower the signal
# Procedure, shortened: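 H295R cells prestimulated 48 h with 10 uM forskolin, then exposed 48 h to chemical in 0.1% DMSO; medium estrone measured by HPLC-MS/MS after MTBE extraction and dansyl derivatization, fitted bidirectionally versus DMSO without MTT-based MTC filtering.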
# [18] = CEETOX_H295R_TESTO_noMTC: CeeTox H295R High-throughput Steroidogenesis Assay for Testosterone (TESTO), maximum tolerated concentration (MTC) filtered results only (AID 2283924; active = hit-call score of the fitted dose curve at least 0.9, where 1 is the maximum; inactive = score below 0.9); settings: actives raise or lower the signal
# Procedure, shortened: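 H295R cells prestimulated 48 h with 10 uM forskolin, then exposed 48 h to chemicals in 0.1% DMSO final. Testosterone in medium quantified by MTBE extraction and HPLC-MS/MS; bidirectional fit versus DMSO, concentrations […] filtered by MTT-based maximum tolerated concentration.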
smiles,measurement,setting,value
CN(C)Cc1cc(CN(C)C)c(O)c(CN(C)C)c1,outcome,[1],inactive
same,outcome,[2],inactive
same,outcome,[3],inactive
same,outcome,[4],inactive
Nc1nc(N)nc(-c2ccccc2)n1,outcome,[5],inactive
same,outcome,[6],inactive
c1ccc2c(c1)[nH]c1ccccc12,outcome,PGR (gene 5241) [7],inactive
same,outcome,PGR (gene 5241) [8],inactive
same,outcome,[9],inactive
same,outcome,[10],inactive
same,outcome,PGR (gene 5241) [11],inactive
same,outcome,PGR (gene 5241) [12],inactive
same,outcome,[13],inactive
same,outcome,[14],inactive
same,AC50,[1],8.38 µM (active)
same,outcome,[2],inactive
same,outcome,[3],inactive
same,outcome,[4],inactive
same,outcome,[15],inactive
CCCCCCCCCCCC(=O)N(C)CC(=O)O,outcome,[5],inactive
same,outcome,[6],inactive
O=C(O)c1cc(O)c2ccccc2c1O,AC50,DIO1 (gene 1733),50.1 µM (active)
CC(=O)OC1CCCCC1C(C)(C)C (centres undefined),outcome,[4],inactive
same,outcome,[15],inactive
CCCCC1C(=O)N(c2ccccc2)N(c2ccccc2)C1=O,AC50,[16],38.7 µM (active)
same,outcome,[17],inactive
same,outcome,[15],inactive
c1ccc(Nc2cccc3ccccc23)cc1,AC50,[5],1.08 µM (active)
same,AC50,[6],979 nM (active)
Cc1ccc(C)c(OCCCC(C)(C)C(=O)O)c1,outcome,[1],inactive
same,outcome,[2],inactive
same,outcome,[3],inactive
same,outcome,[4],inactive
same,outcome,[15],inactive
COc1ccc(C(=O)c2ccccc2)c(O)c1,AC50,[1],50 µM (active)
same,outcome,[3],inactive
same,outcome,[15],inactive
CCCCCCCCCCCCCCCCCCOS(=O)(=O)O,AC50,DIO1 (gene 1733),90.1 µM (active)
CC(=O)OCc1ccccc1,outcome,[1],inactive
same,outcome,[2],inactive
same,outcome,[3],inactive
same,outcome,[4],inactive
same,outcome,[15],inactive
COc1ccc(C(=O)/C(Br)=C\C(=O)O)cc1,AC50,[16],8.09 µM (active)
same,AC50,[18],83.6 µM (active)
Nc1ccc(C(=O)OCCCOC(=O)c2ccc(N)cc2)cc1,outcome,PGR (gene 5241) [8],inactive
same,outcome,[9],inactive
same,outcome,[10],inactive
same,outcome,PGR (gene 5241) [12],inactive
same,outcome,[14],inactive
O=c1c(O)c(-c2ccc(O)cc2O)oc2cc(O)cc(O)c12,AC50,DIO1 (gene 1733),9.81 µM (active)
CCCCC/C=C\C/C=C\CCCCCCCC(=O)O,AC50,DIO1 (gene 1733),19.2 µM (active)
same,outcome,[15],inactive
COc1cc(O)c(C(=O)c2ccccc2)cc1S(=O)(=O)O,outcome,[1],inactive
same,outcome,[15],inactive
C=C1C[C@H]2[C@@H]3C=C(C)C4=CC(=O)CC[C@]4(C)[C@H]3CC[C@]2(C)[C@@]1(OC(C)=O)C(C)=O,AC50,[1],0.0947 µM (active)
same,AC50,[2],4 µM (active)
same,outcome,[3],inactive
same,outcome,[4],inactive
same,outcome,[15],inactive
CCC(C)c1ccccc1 (centres undefined),outcome,[1],inactive
same,outcome,[2],inactive
same,outcome,[4],inactive
same,outcome,[15],inactive
